The entries come from a sample that favours hits as a whole.
Dicer inh – inhibitors of Dicer pre-microRNA processing, primary screen, biochemical, cat-ELCCA, chemiluminescence | Endoribonuclease Dicer (Homo sapiens), Q9UPY3 | cat-ELCCA pre-miR-21 Dicer processing; stronger effect = higher value | z-score at 25 µM | hit rate 6% among 47,000; in the data active = z-score above about 3, passing the limit was not always enough;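 note: higher signal means more uncleaved substrate so more Dicer inhibition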
Target sequence (Q9UPY3 whole entry, looked up): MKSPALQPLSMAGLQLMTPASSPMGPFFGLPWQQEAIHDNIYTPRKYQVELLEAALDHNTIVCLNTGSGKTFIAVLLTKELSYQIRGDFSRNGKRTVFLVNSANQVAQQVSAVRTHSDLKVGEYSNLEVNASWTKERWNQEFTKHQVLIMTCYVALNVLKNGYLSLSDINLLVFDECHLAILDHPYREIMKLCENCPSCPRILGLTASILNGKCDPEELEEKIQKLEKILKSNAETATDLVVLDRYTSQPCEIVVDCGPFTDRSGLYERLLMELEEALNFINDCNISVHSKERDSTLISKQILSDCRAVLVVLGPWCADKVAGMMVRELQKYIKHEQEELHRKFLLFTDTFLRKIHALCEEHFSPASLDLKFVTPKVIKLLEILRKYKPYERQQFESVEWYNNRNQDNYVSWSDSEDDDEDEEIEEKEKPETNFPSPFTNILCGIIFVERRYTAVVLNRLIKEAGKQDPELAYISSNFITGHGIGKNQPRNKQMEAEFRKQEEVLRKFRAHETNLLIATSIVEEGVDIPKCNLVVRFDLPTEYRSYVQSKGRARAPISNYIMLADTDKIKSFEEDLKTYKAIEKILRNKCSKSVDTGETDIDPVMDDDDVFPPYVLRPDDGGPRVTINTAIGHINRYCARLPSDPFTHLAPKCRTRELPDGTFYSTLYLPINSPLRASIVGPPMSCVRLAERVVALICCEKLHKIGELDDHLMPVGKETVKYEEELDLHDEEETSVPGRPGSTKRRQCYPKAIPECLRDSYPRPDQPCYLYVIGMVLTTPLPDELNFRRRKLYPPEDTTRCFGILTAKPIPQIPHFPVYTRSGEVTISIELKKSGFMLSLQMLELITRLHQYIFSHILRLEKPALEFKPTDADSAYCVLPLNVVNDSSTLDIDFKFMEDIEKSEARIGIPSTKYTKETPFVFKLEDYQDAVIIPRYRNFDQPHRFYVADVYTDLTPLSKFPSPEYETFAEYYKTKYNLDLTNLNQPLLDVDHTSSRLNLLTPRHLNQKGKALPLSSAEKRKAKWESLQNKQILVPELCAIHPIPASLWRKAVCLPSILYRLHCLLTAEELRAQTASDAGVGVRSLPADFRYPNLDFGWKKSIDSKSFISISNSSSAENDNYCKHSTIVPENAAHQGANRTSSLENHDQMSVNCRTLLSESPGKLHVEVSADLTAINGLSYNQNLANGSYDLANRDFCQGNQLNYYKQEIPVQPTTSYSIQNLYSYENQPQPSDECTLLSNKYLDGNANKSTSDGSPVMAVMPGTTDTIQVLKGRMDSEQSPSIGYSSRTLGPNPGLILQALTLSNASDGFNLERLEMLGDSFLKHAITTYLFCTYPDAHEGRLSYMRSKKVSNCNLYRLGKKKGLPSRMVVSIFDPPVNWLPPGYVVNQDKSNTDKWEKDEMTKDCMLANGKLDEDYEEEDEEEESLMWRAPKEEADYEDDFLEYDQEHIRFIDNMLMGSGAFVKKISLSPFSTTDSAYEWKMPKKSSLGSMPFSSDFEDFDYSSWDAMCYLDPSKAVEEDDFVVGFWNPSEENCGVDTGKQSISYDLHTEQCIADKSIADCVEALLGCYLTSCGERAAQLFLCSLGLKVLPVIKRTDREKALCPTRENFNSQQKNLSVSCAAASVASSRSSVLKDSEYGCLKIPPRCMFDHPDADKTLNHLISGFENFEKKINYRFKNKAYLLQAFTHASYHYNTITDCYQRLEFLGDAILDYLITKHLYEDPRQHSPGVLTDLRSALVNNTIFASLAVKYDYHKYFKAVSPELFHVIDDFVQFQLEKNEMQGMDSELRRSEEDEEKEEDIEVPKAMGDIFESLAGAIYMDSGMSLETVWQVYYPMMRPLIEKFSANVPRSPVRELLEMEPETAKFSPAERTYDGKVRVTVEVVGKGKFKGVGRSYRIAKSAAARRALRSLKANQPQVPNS
Hits are given with their value; - = inactive.

SMILES	Dicer inh
CCOc1ccc(-c2nc(-c3cc4cccc(C)c4[nH]c3=O)no2)cc1	-
CN(C)S(=O)(=O)c1cccc2c(N)cccc12	-
Cn1nc(C(F)(F)F)c(-c2ccccc2)c1NC(=O)COCC(=O)O	-
COc1ccc(Br)cc1CN1CCN(Cc2ccncc2)CC1	-
CCOC(=O)Nc1nc2ccccc2[nH]1	-
O=S(=O)(Nc1ccccc1Oc1ccccc1)c1ccc(-c2ccno2)s1	-
CCCCC(=O)N(c1ccc2oc(=O)sc2c1)S(=O)(=O)c1ccc(OC)c(OC)c1	3.9
Cc1ccc(NS(=O)(=O)c2sc3ccc(Cl)cc3c2C)cc1	-
O=[N+]([O-])c1cc(F)ccc1/C=C/N1CCCC1	-
COC(=O)c1ccc(C2Oc3ccccc3C3CC(c4ccccc4O)=NN32)cc1 (configuration not stated)	-
O=C(CCC(C(=O)O)N1C(=O)c2ccccc2C1=O)Nc1ccc2c(c1)COCO2 (configuration not stated)	-
O=C(OCc1ccccc1)C1=NNC2C(=O)N(c3ccc(Br)cc3)C(=O)C12 (configuration not stated)	3.5
S=c1[nH]nc(-c2cccc(Cl)c2)o1	-
COc1cc(CNc2nc3c(C)cc(C)cc3s2)ccc1O	3.1
Cc1[nH]nc(-c2ccc(O)cc2O)c1Oc1ccccc1	-
O=C(NNc1ncc(C(F)(F)F)cc1Cl)c1cccc(C(F)(F)F)c1	-
Nc1ccc2nc(-c3cccc(-c4nc5ccc(N)cc5s4)c3)sc2c1	-
Cc1ccc(C(=O)/C=C/Sc2ccc(Cl)cc2)cc1	-
O=C1CCCC(OC(=O)c2ccc(Cl)cc2)=C1Cl	-
O/N=C/C1=C(Cl)c2cc(F)ccc2OC1	-
CC1=CC(c2ccc(Cl)cc2)n2nc(NC(=O)c3ccco3)nc2N1 (configuration not stated)	9.83
O=C1/C(=C/c2ccc(Cl)cc2)N=C(c2ccccc2)N1CCc1ccc(Cl)cc1	4.2
C[C@H]1c2cccc(O)c2C(O)=C2C(=O)[C@]3(O)C(O)=C(C(N)=O)C(=O)[C@@H](N(C)C)[C@@H]3[C@@H](O)[C@@H]21	-
CCOC(=O)C1=C(C)N2CCN=C2S1	-
CCOC(=O)CSc1nc2ccccc2s1	-
SMILES	Dicer inh
O=C(NNC(=O)Nc1ccc(OC(F)(F)F)cc1)Nc1ccc(OC(F)(F)F)cc1	-
Cc1csc2c(NCCc3ccccn3)ncnc12	-
COC(=O)c1cc(-c2ccc(Br)cc2)no1	-
COc1ccc(CC(=O)c2ccc(OC)cc2O)cc1	-
COc1ccccc1C1Oc2ccccc2C2CC(c3cccnc3)=NN21 (configuration not stated)	-
O=S(=O)(Nc1ccccn1)c1ccc(C(F)(F)F)cc1Cl	-
COC(=O)c1c(C)nc2n(CCN3CCCCC3)c3ccccc3n12	-
N#C/C(=C\NCc1cc(C(F)(F)F)cc(C(F)(F)F)c1)S(=O)(=O)c1ccc(Cl)c(Cl)c1	-
CSc1nc(C2CC2)nc(C2CC2)c1C#N	-
O=C(O)c1c(F)c(F)c(F)c(F)c1C(=O)O	-
CC(C)(C)C(=O)NNC(=O)CSc1ncnc2sc3c(c12)CCCC3	-
O=C(c1cccnc1)N(c1ccc2oc(=O)sc2c1)S(=O)(=O)c1cccs1	6.1
O=C1CC(c2ccccc2)Oc2cc(Cl)ccc21 (configuration not stated)	-
CCOc1cccc(=O)c2c(C)n(-c3ccc4c(c3)OCO4)c(C)c12	-
Cc1nc(-c2c(C(=O)N/N=C/c3c(Cl)cccc3Cl)noc2C)cs1	-
S=C(NCCc1ccccc1)Nc1cccc(Cl)c1Cl	-
Clc1ccc(-c2nc3ccccc3s2)cc1	-
O=C(CC1(O)C(=O)N(Cc2ccc(Cl)cc2)c2ccccc21)c1ccc2c(c1)OCCO2 (configuration not stated)	-
CC1C(O)CC(c2ccccc2)NC1c1ccccc1 (configuration not stated)	-
Cc1ccc(-c2cc(N3CCOCC3)n[nH]2)cc1	-
CSc1nc2c(c(=O)n1C)C1(CCCCC1)Cc1ccccc1-2	-
Cc1cc(=O)n2[nH]cc(-c3ccc(Cl)cc3)c2n1	-
COc1ccc(-c2nc(S(=O)(=O)c3ccccc3)c(N3CCCCC3)o2)cc1OC	-
CC1(C)CC(=O)C2=C(C1)c1c(ccc3ccccc13)NC2c1ccc(O)c(O)c1 (configuration not stated)	13
CC1=NN(c2ccc(Cl)cc2)C(=O)C1CCO (configuration not stated)	-
SMILES	Dicer inh
NS(=O)(=O)c1cccc(NC(=O)C2CCC2)c1	-
CCOC(=O)Cn1nnc(CSc2ccc(Cl)cc2)n1	-
CCOc1ccc(/C(O)=C2/C(=O)C(=O)N(CCCN(C)C)C23C(=O)N(C)c2ccccc23)cc1 (configuration not stated)	5
CCN(CC)c1ccc(C2C3=C(CC(C)(C)CC3=O)Nc3ncnn32)cc1 (configuration not stated)	-
O=C(Nc1ccc(Cl)cc1)Nc1cc(Cl)sc1Cl	4.7
CCCCN(CC)Cc1c(C)[nH]c2c(C)c(C)ccc2c1=O	-
Cc1cn(C(=O)Nc2ccc(Cl)cc2)nc1-c1ccccc1	-
COc1cccc(C2C(C(=O)OC3CCCC3)=C(C)NC3=C2C(=O)CC(c2ccccc2)C3)c1OC (configuration not stated)	-
COc1cc(CCC(C)NCc2ccccc2)ccc1O (configuration not stated)	-
